# Measurements reported in PubChem BioAssay.
# Where “and” joins values, the source holds several entries; their conditions need not be identical. Equal values may be shown once. Results filed as inconclusive are left out. A number with no mark means an inactive call.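 Rule for the calls, unless noted: active = GFP signal above the screen-wide mean plus 3 SD, that is over about 124.5% of the solvent control; inconclusive = no reading because the compound's own fluorescence disturbed strain identification; inactive = the rest.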 Peptide text beside a SMILES is read from it.
# Columns and labels:
# [1] = modulators of MEP2-GFP levels in yeast, primary screen, S. cerevisiae, multiplex flow cytometry (AID 1867;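 active = GFP response, as percent of the DMSO control, above the screen-wide mean plus 3 SD, about 139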;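 note: median GFP channel fluorescence of barcode-gated MEP2-GFP cells measured by flow cytometry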); conditions: S. cerevisiae MEP2-GFP strain, 3 h, at 10 µM, stronger effect = higher value
# [2] = modulators of AGP1-GFP expression in yeast TOR pathway, primary screen, cell-based, multiplex flow cytometry, S. cerevisiae (AID 1887); conditions: 3 h, at 10 µM, stronger effect = higher value;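 note: AGP1-GFP fusion strain of S. cerevisiae within a five-strain barcoded multiplex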
SMILES,GFP response vs DMSO [1],"GFP response, % of DMSO [2]"
Cc1ccc2c(c1)C1CN(C)CCC1N2C(=O)Nc1cccc(Cl)c1 (stereo not given),102%,102%
O=c1[nH]c2ccccc2n1CCCN1CCC(n2c(=O)[nH]c3cc(Cl)ccc32)CC1,109%,101%
CCOC(=O)c1cc2c(cn1)[nH]c1ccccc12,103%,94.5%
COc1ccc2c(c1)CC1(CN2C)C(=O)NC(=O)N(CCc2ccccc2)C1=O (stereo not given),98.3%,97.8%
CC(Cc1ccccc1)NCC(=O)Nc1cc(N(C)C)nc2ccccc12 (stereo not given),107%,103%
[N-]=[N+]=NC1C[C@H](n2ccc(=O)[nH]c2=O)O[C@@H]1CO (stereo not given in full),99.9%,104%
S=C1NCCN1,109%,99.6%
CN1C(=O)CN=C(c2ccc(Cl)cc2)c2cc(Cl)ccc21,100%,92.2%
CCn1c(O)c(C(=O)CC2NCCc3ccccc32)c(=O)n(CC)c1=S (stereo not given),118%,101%
CN[C@H](C)[C@H](O)c1ccccc1,131%,101%
CC(=O)C1=C(C)OC(N)=C(C(=O)OC(C)C)C12C(=O)Nc1ccccc12 (stereo not given),105%,101%
C[C@H]1CCC/C=C/C2C[C@H](O)CC2[C@H](O)/C=C/C(=O)O1 (stereo not given in full),111%,102%
COc1ccc(C(=O)N2CCCC2=O)cc1,107%,117%
COC1=CC(=O)OC(/C=C/c2ccccc2)C1 (stereo not given),105%,103%
NCCc1c[nH]c2ccc(F)cc12,103%,100%
CC(C)[C@H]1C(=O)N2CCC[C@H]2[C@]2(O)O[C@](NC(=O)[C@@H]3C=C4c5cccc6[nH]cc(c56)C[C@H]4N(C)C3)(C(C)C)C(=O)N12,108%,118%
Cc1cccc(C)c1NC1=NCCCS1,104%,91.8%
Cc1ccc(/C=C2/C(=O)NC(=O)N(C)C2=O)cc1,96.9%,93.6%

SMILES,GFP response vs DMSO [1],"GFP response, % of DMSO [2]"
CN(C)[C@@H]1C(=O)C(C(N)=O)=C(O)[C@@]2(O)C(=O)C3=C(O)c4c(O)cccc4[C@@](C)(O)[C@H]3[C@H](O)[C@@H]12,98.9%,103%
Cc1cc(Cl)ccc1OC(C)C(=O)O (stereo not given),108%,87.3%
C[N+]1(C)[C@@H]2CC(OC(=O)[C@H](CO)c3ccccc3)C[C@H]1[C@@H]1O[C@@H]12 (stereo not given in full),104% and 114%,99.6% and 104%
O=C(CCCN1CCC2(CC1)C(=O)NCN2c1ccccc1)c1ccc(F)cc1,95.7%,113%
CC[C@@H](CO)NC(=O)[C@@H]1C=C2c3cccc4c3c(cn4C)C[C@H]2N(C)C1,103%,94.5%
CC(C)C[C@H](NC(=O)[C@@H]1CCCN1C(=O)[C@@H](N)Cc1ccc(O)cc1)C(=O)NCC(N)=O (H-YPLG-NH2),101%,103%
CCNC(=S)N(C)CCc1cc2c(c(OC)c1C=C1C(=O)N(C)C(=O)N(C)C1=O)OCO2,95.9%,96.1%
CCN(CC)C(=O)N[C@H]1C[C@@H]2c3cccc4[nH]cc(c34)C[C@H]2N(C)C1,107%,98.6%
Cc1cc(Cl)ccc1OCC(=O)O,93.8%,103%
COc1ccc(OC)c(C(O)C(C)N)c1 (stereo not given),94.1%,98.3%
O=C1CC[C@@]2(O)[C@H]3Cc4ccc(O)c5c4[C@@]2(CCN3CC2CC2)[C@H]1O5,126%,96.1%
CN[C@H]1C[C@H]2O[C@@](C)([C@H]1OC)n1c3ccccc3c3c4c(c5c6ccccc6n2c5c31)C(=O)NC4,105%,90.8%
c1ccc(Cn2ccnc2)cc1,97.9%,98.2%
NCC1(c2ccc3c(c2)OCCO3)CCCC1,101%,91.3%
COc1ccc(Cc2nccc3cc(OC)c(OC)cc23)cc1OC,96.7%,99.5%
CC(=O)[C@H]1CC[C@H]2[C@@H]3CC[C@H]4C[C@H](O)CC[C@]4(C)[C@H]3C(=O)C[C@]12C,97.9%,90.4%
C[N+]1(C)CCN(c2ccccc2)CC1,94.8%,96.6%
